# According to ChEMBL document CHEMBL4513216, “Probing the Open Global Health Chemical Diversity Library for Multistage-Active Starting Points for Next-Generation Antimalarials” (ACS Infect Dis, 2020):
# Hit rate of the full screen: of about 68,000 compounds, about 2,700 (4%) showed an effect of 50% or more. The entries come from a sample that favours strong results as a whole.
# System: Plasmodium berghei
# Assay: Screen against P. berghei liver stage (PbLuc), transformed with Luciferase, at 2uM
# Assay type: functional, HepG2
# Settings: tested at 2 uM
row,SMILES,INHIBITION [%]
1,Cc1nc(CN2CCCC(NCc3sccc3C)C2)no1 (centres undefined),51.94
2,O=C(CN1CC(c2ccccc2)CC1=O)NCc1cc2n(n1)CCNC2 (centres undefined),66.18
3,CC(Cn1cccn1)NCc1nc(-c2ccc3c(c2)OCO3)no1 (centres undefined),-35.26
4,Cc1ncsc1CCC(=O)NC1CCN(c2ncccc2C#N)CC1,51.81
5,Cc1cnn(C2CCCN(C(=O)c3ccc(O)nc3)C2)c1 (centres undefined),45.83
6,Cc1cccc(C(=O)N2CCC3(CC2)CC(c2cnn(C)c2)CO3)c1 (centres undefined),11.79
7,Cc1cc(CN2CCC(c3ccnn3CCO)CC2)no1,20.28
8,CCOc1ncnc2c1CCN(S(=O)(=O)CC)CC2,8.41
9,O=C(C1CCCCC1)N1CCC2(COc3ncccc3S(=O)(=O)N2)C1 (centres undefined),-15.49
10,CCc1n[nH]c(C(=O)NCCn2ccc(C)n2)c1C,16.87
11,COc1ccc(NC(=O)C(c2cccc(F)c2)N2CCOCC2)cc1 (centres undefined),26.65
12,O=C1COC2(CCN(Cc3cccs3)CC2)CN1c1cncnc1,25.58
13,CC(=O)N1CCCn2nc(CNS(=O)(=O)N3CCC(C)CC3)cc2C1,47.62
14,CCOCC(=O)N1CCC(Oc2ccc(Cl)cn2)CC1,-4.69
15,CN(C)C(=O)COCC1CN(Cc2ccco2)Cc2ncn(C)c21 (centres undefined),-45.9
16,c1ccc(CN2CCCC(c3nccnc3-n3ccnc3)C2)cc1 (centres undefined),22.66
17,O=C(c1ccco1)N1CC[C@@H]2O[C@H](COCCN3CCCC3)CC[C@@H]21,15.88
18,Clc1ccccc1C1CN(CCc2ccncc2)CCO1 (centres undefined),-35.92
19,CC(C)c1nc2c(n1C)CCN(CC(=O)Nc1ccc(Cl)cn1)C2,51.92
20,Cc1nc(CC(C)C)sc1C(=O)N1CCC1,11.18
21,CN(Cc1ccco1)[C@@H]1CN(Cc2ccncc2)C[C@@H]2CCCO[C@@H]21,60.93
22,CC(C)(C)C(=O)N1C[C@H](c2ccsc2)[C@H]2CN(C3CCCCC3)CC[C@H]21,25.41
23,CN(Cc1n[nH]c2c1CCCC2)c1cc(N2CCOCC2)nc(N)n1,-32.88
24,COC(=O)c1cccn1C1CCN(C(=O)c2cn[nH]c2C)CC1,0.26
25,CN(C)c1cc(CNc2cncc(-n3cccn3)n2)ccn1,-15.92
26,CSc1ccccc1CN1C[C@@H]2CC[C@H]1CN(Cc1[nH]cnc1C)C2,8.26

row,SMILES,INHIBITION [%]
1,CCc1cn[nH]c1C1CCCN(C(=O)c2cc(C(C)C)on2)C1 (centres undefined),22.34
2,CNC(=O)CCOC(=O)c1cccc(-n2ccc(C(F)(F)F)n2)c1,13.1
3,COCC(c1cccc(C(F)(F)F)c1)N(C)C(=O)c1ccccn1 (centres undefined),-9.61
4,Cc1ccc(C(=O)NCCNC(=O)c2cncnc2C(C)C)cc1F,57.34
5,CS(=O)(=O)CCCC(=O)Nc1cc(-c2cccc(F)c2F)n[nH]1,-5.98
6,Cc1cc(C)c(CNC(=O)c2ccc3c(c2)CCC3)c(=O)[nH]1,58.52
7,Cn1ccnc1-c1nc(N2CCCCC2)ncc1-c1ccccc1F,-29.24
8,N#Cc1c(N2CCCN(C3CCOCC3)CC2)nc2ccccn12,14.2
9,Cc1cc(-c2nccs2)nc(C2CCN(Cc3ccc(F)cc3)CC2)n1,-12.17
10,CC(=O)N1CCCC(C(=O)NCCc2ccc(F)c(Br)c2)C1 (centres undefined),63.17
11,Cn1cc(N2C[C@@H]3CN(S(=O)(=O)C4CC4)C[C@@H]3C2=O)cn1,63.23
12,CSCCCN1C(=O)CC[C@H]2CN(Cc3ncc[nH]3)CC[C@H]21,27.5
13,O=C(c1ccnnc1)N1CCC2(CC1)CN(c1ccccn1)CCO2,-0.91
14,Cc1noc(C)c1C(=O)N1CCCC1(C)C(=O)NC1CCCC1 (centres undefined),11.32
15,Cc1nnc(CSc2ccccn2)o1,-43.6
16,Cc1c(C(=O)NC(C)C)nnn1-c1cccc(C(F)(F)F)c1,-8.75
17,CC(C)c1noc(C(C)N2CCN(Cc3ccsc3)CC2)n1 (centres undefined),60.31
18,COc1ccc(C(=O)NCc2cccnc2N2CCOCC2)o1,-49.51
19,CC(C)S(=O)(=O)NCC1CCCN(C(=O)c2ccc3c(c2)OCCO3)C1 (centres undefined),21.39
20,Cc1nn(C)c(C)c1C1CCCN1C(=O)c1ccc(C(N)=O)cn1 (centres undefined),-27.71
21,CCCn1cnc2c1CN(S(=O)(=O)c1ccc(F)cc1)[C@H](C(=O)OC)C2,46.32
22,COc1ccc(C(O)CN2CC(n3nc(C)cc3C)C2)cc1 (centres undefined),-1.02
23,O=C(CN1CCC2(CCCN(CCO)C2=O)C1)NCCc1ccccc1 (centres undefined),-27.89
24,O=C(Cc1nc(-c2ccncc2)n[nH]1)NCCCN1CCOCC1,15.46
25,CCc1nnc2n1CCN(C(=O)CN(C)Cc1ccccc1)C2,-34.45
26,CCc1ccc(C(=O)N2CCN(CCO)CC2)o1,31.7

row,SMILES,INHIBITION [%]
1,CC(C#N)CNS(=O)(=O)c1ccc(F)c(Br)c1 (centres undefined),-27.36
2,O=C(c1cc(C2CCCN(Cc3ccccn3)C2)no1)N1CCCC1 (centres undefined),39.48
3,Cc1cc(Br)c(O)c(-c2nc(N3CCCCC3)sc2C)c1,14.95
4,Cc1ccc(C(=O)N2C[C@H]3CNC[C@H]3C2)cn1,-53.62
5,CC(C)NC(=O)[C@H]1C[C@@H]2[C@@H](C1)OCCN2Cc1cccs1,29.43
6,COc1ccc2c(c1)C1(CCN(Cc3nccs3)CC1)N(C)CC2,13.75
7,Cn1c(-c2ccccc2Cl)nc2cc(C(=O)NCC3(C)COC3)cnc21,21.24
8,CN(C)C(=O)c1cn[nH]c1C1(C)CCCN(Cc2ccccn2)C1 (centres undefined),70.33
9,Cn1nccc1C(=O)N1CCN(C(=O)C2CC2)[C@@H]2CS(=O)(=O)C[C@@H]21,17.73
10,CNC(=O)[C@@H]1COC[C@H]2CN(C(=O)c3ccc(OC)cc3)C[C@H]21,51.36
11,Cc1cccc(COc2ccc(C(C)NC(=O)CNC(N)=O)cc2)c1 (centres undefined),32.26
12,Cc1ccccc1-c1cncc(C2CCN(C3CCOCC3)CC2)n1,8.63
13,Cc1noc(-c2ccc(Oc3cccc(CN4CCCC4)c3F)nc2)n1,-9.95
14,CC(C)N1CCC2(CC1)CC(CC(N)=O)c1ccc(F)cc12 (centres undefined),-94.52
15,CC(C)c1nn(C)c(Cl)c1CNCc1ccc2c(c1)OCO2,35.65
16,CCn1nc(C)cc1S(=O)(=O)N1CCC2(CC(=O)NC2=O)C1 (centres undefined),5.28
17,O=C(NCc1ccccn1)NCC(O)c1ccccc1C(F)(F)F (centres undefined),-19.62
18,Cc1ncsc1CCC(=O)NC1CCN(Cc2cccs2)CC1,26.93
19,Cc1noc(C)c1CNc1ccc2nc(C3CC3)sc2c1,25.21
20,COc1cc(N2CCC3(CC2)OCC(=O)NC3C)ncn1 (centres undefined),-7.03
21,CCN(C(=O)NCc1ccccc1OC(F)F)C(C)c1cccnc1 (centres undefined),38.67
22,c1ccc2cc(OCCN3CCn4c(nnc4C4CC4)C3)ccc2c1,18.31
23,c1ccc(-c2nccc(N3CCc4c(ncn4C4CC4)C3)n2)cc1,24.51
24,Cc1ccc(CN(Cc2[nH]cnc2C)C2CC(C)(C)NC(C)(C)C2)o1,-13
25,COCC(=O)N1CCCC(c2csc(NC(C)=O)n2)C1 (centres undefined),15.73
26,c1coc(CN2CCn3c(COCC4CC4)nnc3C2)c1,-0.24

row,SMILES,INHIBITION [%]
1,O=C(c1ccccn1)N1C[C@@H]2OCC(=O)N(CC3CCCCC3)[C@@H]2C1,56.16
2,C[C@H]1C[C@H]2CN(Cc3ccccn3)CC[C@@H]2O1,66.23
3,Cc1cccc(CNC(Cc2ccsc2)c2nccs2)n1 (centres undefined),24.13
4,CC(C)Cc1noc(CN(C)C2CCS(=O)(=O)C2)n1 (centres undefined),-12.52
5,CC1(CCNC(=O)NCc2ccsc2)OCCO1,57.23
6,O=C(c1cccs1)N1CCCn2c(nc(CN3CCCC3)cc2=O)C1,13.38
7,CCC(C)NC(=O)c1cc(S(=O)(=O)N2CCCC2)c(C)s1 (centres undefined),53.12
8,CCc1nnc2n1CCN(Cc1ncc(-c3ccc(F)cc3)o1)C2,1.6
9,CCCc1cc(C(=O)N[C@@H]2CC[C@@H](N3CCOCC3)[C@@H]2O)no1,4.06
10,CCS(=O)(=O)N1C[C@H](c2nc(C)no2)C[C@H]2OCC[C@H]21,63.23
11,Cc1ccccc1CSCCn1nc2ccccn2c1=O,6.3
12,Cc1nc(C)n(C2CCCN(C(=O)c3csnn3)C2)n1 (centres undefined),53.45
13,Cc1ccc(O)c(C(=O)N2CCOCC2c2c(C)nn(C)c2C)c1 (centres undefined),60.71
14,Cc1cccc(C(=O)NC2CCN(c3cnn(C)c3)C2=O)c1C (centres undefined),13.53
15,N#CC1(C(=O)N2CCCN(Cc3cscn3)CC2)CCCCC1,7.71
16,CC(=O)c1cccc(NC(=O)Cn2cnc(-c3cccs3)cc2=O)c1,50.7
17,Cc1ccccc1CNC(=O)Cn1nc(-c2ccc(F)cc2)oc1=O,-25.13
18,Cc1cnn(CC2CCCN2C(=O)CCc2ccc3c(c2)OCO3)c1 (centres undefined),-26.45
19,C[S+]([O-])c1nncn1CC(=O)c1ccc(Cl)c(Cl)c1 (centres undefined),20.66
20,Cc1cc(CN2CCN(CC(O)c3ccc(C)c(C)c3)CC2)no1 (centres undefined),-29.69
21,CCO[C@H]1CO[C@@]2(CCCN(C(=O)c3ccc(OC)c(F)c3)C2)C1,52.36
22,COc1ccc(CNC(=O)N2CCN(C)[C@@H]3CS(=O)(=O)C[C@@H]32)cc1,-47.18
23,Clc1cnccc1N1CCC(OC2CCOCC2)CC1,-76.37
24,CC(C)N1CCC(CC(=O)N2CCC(C(O)c3nccn3C)CC2)CC1 (centres undefined),15.11
25,Cn1ccnc1SCCNC(=O)CC1CCc2ccccc21 (centres undefined),1.88
26,CCc1cc(CNC(=O)N2Cc3ccccc3N(C)CC2C)[nH]n1 (centres undefined),-19.7
